# Pf growth 48h – P. falciparum growth inhibition at 48 hours (one generation); P. falciparum luciferase growth in erythrocytes, 48 h; Potency, µM (top dose mostly 28.7 µM), for the others: at the top dose activity change, negative = inhibition, actives largely listed as inhibitors; 310,000 compounds, 5.9% hits; also: potency is read from the fitted curve at half-maximal effect
#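 Luciferase-expressing parasites in RBCs, 2% Hct / 0.1% parasitemia final; RPMI 1640 + 0.5% Albumax; 37 C, 5% CO2, one generation; luminescence read-out, lower signal = inhibition.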
# Pf growth 96h – inhibits malaria parasite growth, 96 h; P. falciparum luciferase reporter growth, 96 h; Potency, µM (series often up to 28.7 µM), inactives show at the top dose activity change, negative = inhibition, hits mostly inhibitors; 320,000 compounds, 6.9% hits; AID 504834; also: potency is read from the fitted curve at half-maximal effect
#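 96 h incubation, 37 C, 5% CO2, of luciferase-reporter P. falciparum-infected RBCs (2% hematocrit, 0.05% parasitemia final) with test compounds; endpoint luminescence.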
# HCMV antiviral – inhibitors of human cytomegalovirus; HFF cells, HCMV-luciferase reporter, 72 h; active compounds read low; activity change, negative = inhibition, % at 57.5 µM; 410,000 compounds, 4.5% hits; in the data active = activity change below about -60%; inconclusive = no clear call, values can overlap the other calls; inactive = above about -39%
#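 Inhibition of viral replication was scored as loss of reporter luminescence in HFFs infected with HCMV-luciferase (MOI 1 PFU/cell) for 72 h; compounds tested at 2 doses, normalized to buffer and Salinomycin controls.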
# HCV inh – blocks hepatitis C virus. 340,000 compounds, 3.4% hits. Huh7.5.1 HCVcc-Cre infection, luciferase reporter, 44 h. Potency, µM (top dose mostly 41.8 µM), for the others: at the top dose activity change, negative = inhibition, actives largely listed as inhibitors; also: potency is read from the fitted curve at half-maximal effect
#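 HCVcc-Cre virus at an moi near 0.5 was added right after compound to cells cultured 4 h from seeding (1,000 cells/well). Luciferase activity was determined 44 h later, 15 min after substrate addition at RT.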
# LASV entry inh – Lassa virus entry inhibition | 300,000 compounds, 1.2% hits | Lassa virus pseudotype entry inhibition, cell reporter | AID 540256 | Potency, µM (titrated, usually from 37.9 µM), inactives show at the top dose activity change, negative = inhibition, actives largely listed as inhibitors; calls by dose curve; tested in HEK293 cells; also: potency is read from the fitted curve at half-maximal effect; nearly all actives have a fitted effect of over 50% in size
# MARV entry inh – Marburg virus entry inhibition; Potency, µM (top dose mostly 37.8 µM), inactives show at the highest dose activity change, negative = inhibition, actives largely listed as inhibitors; Marburg virus pseudotyped entry inhibition, cell reporter; 300,000 compounds, 1.8% hits; calls by dose curve; tested in HEK293 cells; also: potency is read from the fitted curve at half-maximal effect
# Active calls of the source: *; ? = inconclusive; nt = no result given; [ ] = another dose, or the depositor's remark. Rows were chosen to be rich in hits. Some 14% of all compounds tested hit in one or more screens of this group. Unless noted, calls follow the shape of the dose curve; as a rule, active = well fitted inhibition curve with a large enough effect; inconclusive = small, poorly fitted or top-dose-only effect, or another doubt; inactive = no such curve, though single readings can be large or run the other way. % is scaled to controls: 0 for no effect and ±100 for the full control effect.
SMILES,Pf growth 48h,Pf growth 96h,HCMV antiviral,HCV inh,LASV entry inh,MARV entry inh
c1csc(C2(N3CCCCC3)CCCCC2)c1,23%,?,nt,nt,nt,nt
CCN(CC)S(=O)(=O)c1ccc(OC)c(NC(=S)Nc2cc(C)ccc2C)c1,-19%,-21%,nt,-21%,-1%,4%
O=C1c2ccc3c4c(ccc(c24)C(=O)N1CCCCO)C(=O)N(CCCCO)C3=O,0.74µM*,-4%,-100*,7.1µM*,nt,nt
COc1cccc(CNc2nc3c(-c4ccccc4)nnn3c3ccccc23)c1,nt,nt,34,nt,17%[46.1 µM],?
CCOc1cccc2cc(-c3nc4sc5c(c4c(=O)[nH]3)CCC(C)C5)c(=O)oc12 (stereo not drawn),nt,nt,-24,nt,4%[46.1 µM],nt
COc1ccc2c(=O)c3c(=O)n(CCc4ccccc4)c(C(C)C)nc3oc2c1,7.4µM*,5.2µM*,10,11%,4%,18%[46.1 µM]
Cc1cccc(S(=O)(=O)N(CC(=O)Nc2ccccc2C)Cc2ccco2)c1,nt,12µM*,-18,-19%,27%,-3%
CCc1nnc(N/N=C/c2ccc(-c3ccc([N+](=O)[O-])cc3)o2)n1N,12µM*,?,7,-10%,8%[46.1 µM],?
O=C(NC1(C(F)(F)F)C(=O)Nc2c1c(=O)[nH]c(=O)n2CCc1ccccc1)c1ccc(Cl)cc1 (stereo not drawn),nt,nt,1,nt,-22%[46.1 µM],nt
CCOC(=O)[C@]12CCCC=C1N(CCC1=CCCCC1)C(=O)[C@H](CC(=O)NCCCN1CCCC1=O)C2,nt,nt,-12,nt,nt,nt
CCCC[C@@H]1CNCCN1CCc1cccc2ccccc12,?,?,12,?,nt,nt
CC(C)(C)c1ccc(-n2ncc3c2CCCC3NC(=O)CCn2cncn2)cc1 (stereo not drawn),1%,-9%,-68*,1%,7%,-13%
Cc1nc(N/N=C/c2ccccn2)sc1C,-71%,-100%,-98*,?,1.8µM*,1.3µM*
COc1cccc(NC(=O)COc2ccccc2)c1,75%,-8%,64,-16%,nt,nt
O=C1/C(=C/c2ccc(O)c(O)c2)SC(=S)N1Nc1ccccc1,?,147%,nt,?,?,?
COc1ccc(NC(=O)COc2ccccc2Cc2ccccc2)cc1S(N)(=O)=O,?,?,-73*,10µM*,?,?
COc1ccc(C(=O)NC2CCCCC2)cc1S(=O)(=O)N1CCOCC1,-14%,?,30,15%,-4%[46.1 µM],5%[46.1 µM]
Cc1ccc(NC(=O)CN(C)S(=O)(=O)c2ccc3nc(C)sc3c2)c(C)c1,nt,nt,?,nt,-6%[46.1 µM],-20%[46.1 µM]
Cc1ccc(Cl)cc1N1CCN(C(=O)Cn2ncc3c4ccccc4n(C)c3c2=O)CC1,nt,nt,6,nt,21%[46.1 µM],2%[46.1 µM]
CSc1ncc(C(=O)Nc2ccc(C(C)=O)cc2)c(C)n1,?,2.6µM*,36,-28%,nt,nt
COc1ccc(S(=O)(=O)N2CCN(C(=O)COc3ccc(C)c(C)c3)CC2)cc1OC,10µM*,1%,-9,?,1%,-28%
COC(=O)CNC(c1ccccc1)c1cc(Br)ccc1NS(=O)(=O)c1ccccc1 (stereo not drawn),15µM*,4%,-14,-15%,?,?
COCCN(Cc1cc2c(C)cc(C)cc2nc1Cl)C(=O)c1ccccc1F,?,1.9µM*,?,?,nt,nt
COc1ccc(NC(=O)Nc2cccc3c2O[C@H](CN(C)C(=O)NC(C)C)[C@@H](C)CN([C@H](C)CO)C3=O)cc1,nt,nt,11,-5%,nt,nt
Cc1cc(Oc2ccc(-c3ccccc3)cc2)nc(N2CCOCC2)n1,?,?,19,-8%,4µM*,11µM*
SMILES,Pf growth 48h,Pf growth 96h,HCMV antiviral,HCV inh,LASV entry inh,MARV entry inh
O=C(COc1cccc(C(F)(F)F)c1)NCC(c1ccco1)N1CCCCC1 (stereo not drawn),15µM*,?,-8,-23%,10%,?
Cn1c(=O)c2c(nc(NC(Cc3ccccc3)C(=O)O)n2Cc2ccccc2)n(C)c1=O (stereo not drawn),6.6µM*,54%,-30,-6%,-18%,?
CCNc1oc(-c2ccc(COc3ccc(Cl)cc3)o2)nc1C#N,nt,nt,-23,nt,-2%[46.1 µM],8%[46.1 µM]
Cc1cc(C)nc(N2CCN(C(=O)c3ccc(S(=O)(=O)N4CCCCCC4)cc3)CC2)n1,-4%,-16%,-7,11µM*,29%,2%[46.1 µM]
C/C(=N\NC(=O)c1nnn(-c2nonc2N)c1-c1cccs1)c1ccc(C)cc1,-4%,-22%,0,-24%,?,?
COc1ccc(C(=O)NC(=S)NCc2ccco2)cc1Br,?,?,-38,-27%,2%,12%
COc1ccc(NC(=O)c2oc3ccccc3c2NC(=O)c2cc(OC)c(OC)c(OC)c2)cc1,nt,nt,-21,nt,?,?
CCC(C(=O)NCCCN1CC(C)CC(C)C1)n1ncn2c(cc3occc32)c1=O (stereo not drawn),?,?,-27,-17%,nt,nt
Cc1cccc(-c2sc(Nc3ccccc3)n[n+]2-c2ccc(F)cc2)c1,15%,?,67,1%,nt,nt
CC(=O)N1c2ccc(S(=O)(=O)N3CCCC(C(=O)N4CCCCC4)C3)cc2CC1C (stereo not drawn),?,10µM*,-30,-23%,nt,nt
O=C(Nc1sc2c(c1C(=O)O)CCC2)c1ccccc1,44%,nt,84,3%,?,7.3µM*
CCN(CC)C(=O)c1ccc(-c2nnc(Nc3ccc(C(=O)N(C)C)cc3)c3ccccc23)cc1,5.9µM*,8%,65,-17%,nt,nt
CC(=O)N1c2ccc(S(=O)(=O)N3CCC(C(=O)N4CCN(c5cccc(C(F)(F)F)c5)CC4)CC3)cc2CC1C (stereo not drawn),?,22%,-66*,-6%,nt,nt
O=C(Cc1ccccc1)Nc1cc(C(=O)c2ccccc2)ccc1N1CCOCC1,nt,5.2µM*,-7,?,?,12%
CC(C)C1CC(CCNCc2ccc(N(C)C)cc2)(c2ccccc2)CCO1 (stereo not drawn),?,?,?,11µM*,?,?
C[C@@H]1CCCCO[C@@H](CN(C)C(=O)CCC(F)(F)F)[C@@H](C)CN([C@H](C)CO)C(=O)c2cc(N(C)C)ccc2O1,nt,nt,-12,nt,nt,nt
COc1ccc([C@]23Cc4cc(OC)c(OC)cc4C(O2)c2c(cc(C)oc2=O)O3)cc1,?,0.34µM*,nt,nt,nt,?
COc1ccccc1C(=O)COC(=O)c1ccc(Cl)nc1,?,1%,-6,-9%,nt,nt
COC1C=CO[C@@]2(C)Oc3c(C)c(O)c4c(O)c(c(C=NN5CCN(C)CC5)c(O)c4c3C2=O)NC(=O)/C(C)=C\C=CC(C)C(O)[C@@H](C)C(O)C(C)[C@H](OC(C)=O)C1C (stereo partly drawn),0.95µM*,0.6µM*,nt,nt,nt,nt
Cc1cc2c(cc1C)N(C(=O)CSC1=NCCS1)C(C)(C)c1ssc(=S)c1-2,6.6µM*,2.6µM*,-72*,?,-31%[14.3 µM],-42%
COCCNC(=O)c1cccc(OC2CCN(Cc3ccccc3C)CC2)c1,-4%,1.5µM*,-9,-10%,-11%[46.1 µM],-3%[46.1 µM]
CCN(CC)C(=O)C1=C(C)N(Cc2ccc(OC)cc2)C(=O)C(CC(=O)NCc2cccc3ccccc23)C1 (stereo not drawn),nt,nt,2,nt,nt,nt
Cc1ccc(NCc2ccc(O)c3ncccc23)cc1,-17%,16%,-23,5.6µM*,?,?
Cc1ccccc1S(=O)(=O)NC(=O)C1(C)CCN1C(=O)c1ccccc1CCc1ccccc1 (stereo not drawn),nt,nt,-22,nt,nt,nt
CCOC(=O)CC1=C(C(=O)OCC)[C@H](c2ccc(OC)c(OC)c2)C(C#N)=C(N)O1,nt,nt,nt,nt,nt,1%
